Reference: PubChem BioAssay (Tox21)
Several values for one entry are separate records, joined by “and”; a condition that tells them apart may be missing. Equal values may be shown once. Inconclusive results are not listed. Entries that show only a call come without a potency. A structure can be active in one record and inactive in another. Activity calls are given as the source filed them. Unless noted, calls follow the shape of the dose curve; as a rule, active = well fitted curve in the direction sought with a large enough effect in the repeat runs; inconclusive = weak or mixed curves; inactive = no such curve, though single readings can be large; an effect the other way counts as inactive or inconclusive.

What was measured:
[1] = qHTS assay to identify small molecule agonists of the estrogen receptor alpha (ER-alpha) signaling pathway in the presence of an antagonist - cell viability counter screen (AID 1259386);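 also: cells exposed to compounds for 22 h at 37 °C before the viability read; nearly all actives have a fitted effect of over 30% in size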; also: potency is read from the fitted curve at half-maximal effect
Method in brief: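 In this counter screen, compound effects on VM7Luc4E2 viability were tested in the presence of the antagonist ICI-182,780 at 10.0nM final. Compounds were dosed at 15 concentrations, exposure lasted 22hr, and the CellTiter-Fluor signal was read.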

[2] = qHTS assay to identify small molecule antagonists of the TGF-beta/Smad signaling pathway - cell viability counter screen (AID 1346824); also: nearly all actives have a fitted effect of over 50% in size
Method in brief: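 Cytotoxicity counter-screen run in the same wells as the beta-lactamase Smad reporter read: CellTiter-Glo luminescence after 30 min at room temperature. HEK 293T SBE-bla cells had 5 hr compound exposure at 37 C with TGF-beta1 (0.25 ng/mL stock).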

[3] = qHTS assay to identify small molecule agonists of the TGF-beta/Smad signaling pathway - cell viability counter screen (AID 1346829); also: top concentration of the series differs between compounds; nearly all actives have a fitted effect of over 45% in size
Method in brief: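 Cytotoxicity counter screen: CellTiter-Glo luminescence (30 min, room temperature) measured in the SBE-bla HEK 293T reporter wells after 5 hr compound treatment at 37 C and the 2 hr substrate step.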

[4] = qHTS assay to identify small molecule agonists of the TGF-beta/Smad signaling pathway (AID 1346859; active = well fitted activation curve with a large enough effect in the signal ratio in the repeat runs, not every such curve was filed as active; the % refers to the signal ratio; also: series mostly up to about 77 µM)
Method in brief: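 Read-out: fluorescence at 460 and 530 nm (405 nm excitation) after a 2 hr room-temperature incubation with beta-lactamase FRET substrate. SBE-bla HEK 293T cells had been treated with test compounds for 5 hr at 37 C.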

[5] = target: Thyrotropin-releasing hormone receptor (Homo sapiens) (UniProt P34981); experiment: qHTS assay to identify small molecule antagonists of the thyrotropin-releasing hormone receptor (TRHR) signaling pathway (AID 1346877; active = well fitted inhibition curve with a large enough effect in the repeat runs, not every such curve was filed as active; also: series mostly up to about 51 µM)
Method in brief: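 Kinetic fluorescence (3 min, 1 s resolution) following stimulation with TRH at 1 nM final; HEK293 cells bearing human TRHR; 5 min compound preincubation at RT; concentration-response over 15 points, triplicates.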

[6] = Human pregnane X receptor (PXR) small molecule agonists, qHTS cell viability counter screen (AID 1346977); also: nearly all actives have a fitted effect of over 50% in size; also: potency is read from the fitted curve at half-maximal effect
Method in brief: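 Fluorescence read-out (CellTiter-Fluor) of viability in PXR-Luc HepG2 cells, multiplexed with the luciferase agonist read. Compounds in DMSO added after 5hr plating; 24hr total exposure at 37C, 5% CO2.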

[7] = Caspase-3/7 induction in HepG2 cells by small molecules, qHTS assay (AID 1346978); also: nearly all actives have a fitted effect of over 15% in size
Method in brief: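 Caspase-3/7 induction was measured by Caspase-Glo 3/7 luminescence (30 min, room temperature) after a 17 hr compound exposure of wild-type HepG2 cells seeded at 2,000 per well and pre-incubated 5 hr.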

[8] = Caspase-3/7 induction in CHO-K1 cells by small molecules, qHTS cell viability counter screen (AID 1346979); also: nearly all actives have a fitted effect of over 35% in size; also: potency is read from the fitted curve at half-maximal effect
Method in brief: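 CHO-K1 wt, 1,500 cells/well; 5hr pre-incubation 37C/5% CO2; compound pin transfer (DMSO); 16hr exposure; CellTiter-Fluor added, 1hr, fluorescence read.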

[9] = Caspase-3/7 induction in CHO-K1 cells by small molecules, qHTS assay (AID 1346980); also: nearly all actives have a fitted effect of over 15% in size
Method in brief: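 Luminescent Caspase-Glo 3/7 read (30min, room temperature) quantified apoptosis induction. Cells were wild-type CHO-K1, treated with compound for 17hr at 37 C and 5% CO2.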

[10] = Caspase-3/7 induction in HepG2 cells by small molecules, qHTS cell viability counter screen (AID 1346981); also: nearly all actives have a fitted effect of over 30% in size; also: potency is read from the fitted curve at half-maximal effect
Method in brief: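 In this quantitative HTS counter screen, compounds delivered in DMSO were left on unmodified HepG2 cells for 16 hr at 37 C. Viability was then determined fluorometrically with CellTiter-Fluor, in parallel with caspase-3/7 induction in the same wells.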

[11] = target: Acetylcholinesterase (Homo sapiens) (UniProt P22303); experiment: Acetylcholinesterase (AChE) small molecule antagonists: colormetric cell-based qHTS assay (AID 1347395; calls by dose curve; also: nearly all actives have a fitted effect of over 30% in size)
Method in brief: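 SH-SY5Y cells; cpd 30 min 37 C; + DTNB/acetylthiocholine, 90 min 37 C; colorimetric thiocholine read; qHTS.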

[12] = target: Progesterone receptor (Homo sapiens) (UniProt P06401); experiment: qHTS assay to identify small molecule agonists of the progesterone receptor (PR) signaling pathway (AID 1346784; calls by dose curve; also: nearly all actives have a fitted effect of over 30% in size)
Method in brief: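 HEK 293T PR-UAS-bla reporter cells, 2% charcoal-stripped FBS; 6 hr settle at 37C/5% CO2, compound (DMSO) 16 hr, LiveBLAzer B/G FRET substrate 2 hr RT, fluorescence intensity read.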

[13] = target: Nuclear receptor subfamily 1 group I member 2 (Homo sapiens) (UniProt O75469); experiment: Human pregnane X receptor (PXR) small molecule agonists, qHTS assay (AID 1346982); also: nearly all actives have a fitted effect of over 35% in size; also: potency is read from the fitted curve at half-maximal effect
Method in brief: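 Reporter HepG2 cells expressing PXR-Luc are cultured in charcoal-stripped FBS (5%), treated with compounds for 24 hr at 37 C, and assayed by ONE-Glo luminescence after 30 min at room temperature.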

[14] = qHTS assay to identify small molecule antagonists of the progesterone receptor (PR) signaling pathway - cell viability counter screen (AID 1346798); also: nearly all actives have a fitted effect of over 50% in size; also: potency is read from the fitted curve at half-maximal effect
Method in brief: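 Luminescence readout (CellTiter-Glo, 30 min, RT) of viability in PR-UAS-bla HEK293T cells exposed to compound and R5020 agonist for 16 hr at 37C, 5% CO2; run in the same wells as the beta-lactamase reporter read.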

[15] = qHTS assay to identify small molecule agonists of the progesterone receptor (PR) signaling pathway - cell viability counter screen (AID 1346799; calls by dose curve; also: nearly all actives have a fitted effect of over 45% in size; also: potency is read from the fitted curve at half-maximal effect)
Method in brief: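 HEK293T PR-UAS-bla, 3,000 cells/well, 2% charcoal-stripped FBS; 6 h settle, compound 16 h at 37C/5% CO2; LiveBLAzer 2 h RT, then CellTiter-Glo 30 min RT, luminescence read.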

[16] = target: Progesterone receptor (Homo sapiens) (UniProt P06401); experiment: qHTS assay to identify small molecule antagonists of the progesterone receptor (PR) signaling pathway (AID 1346795; active = well fitted inhibition curve with a large enough effect in the signal ratio in the repeat runs, not every such curve was filed as active; the % refers to the signal ratio)
Method in brief: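 Beta-lactamase reporter, HEK293T PR-UAS-bla line; 2% charcoal-stripped FBS; 6 hr pre-incubation, 37C/5% CO2. Compound + R5020 1 nM final, 16 hr. LiveBLAzer B/G FRET substrate, 2 hr RT; fluorescence intensity read.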

[17] = target: Thyrotropin-releasing hormone receptor (Homo sapiens) (UniProt P34981); experiment: qHTS assay to identify small molecule agonists of the thyrotropin-releasing hormone receptor (TRHR) signaling pathway (AID 1346891; calls by dose curve;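 also: HEK293 cells expressing TRHR with calcium dye readout; series mostly up to about 58 µM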)
Method in brief: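 HEK293/TRHR cells, 1500 per well, 18 h 37 °C; Ca dye 2 h 37 °C; pin-tool compound addition (agonist mode); kinetic fluorescence 3 min, 1 s reads; 15 concentrations, triplicate.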

[18] = target: Nuclear receptor subfamily 1 group I member 2 (Rattus norvegicus) (UniProt Q9R1A7); experiment: Rat pregnane X receptor (rPXR) activation by small molecules, qHTS assay (AID 1346983); details: rPXR luciferase reporter cells, One-Glo luminescence, 24 h; stronger effect = higher value; also: nearly all actives have a fitted effect of over 20% in size
Method in brief: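 Luminescent readout (One-Glo luciferase, 30 min room temperature) followed 24 hr compound treatment at 37 C of rPXR cells plated 2,000 per well and preincubated 5hr; qHTS format with compounds delivered in DMSO.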

Chain of Thyrotropin-releasing hormone receptor (Homo sapiens) (P34981 whole entry, looked up): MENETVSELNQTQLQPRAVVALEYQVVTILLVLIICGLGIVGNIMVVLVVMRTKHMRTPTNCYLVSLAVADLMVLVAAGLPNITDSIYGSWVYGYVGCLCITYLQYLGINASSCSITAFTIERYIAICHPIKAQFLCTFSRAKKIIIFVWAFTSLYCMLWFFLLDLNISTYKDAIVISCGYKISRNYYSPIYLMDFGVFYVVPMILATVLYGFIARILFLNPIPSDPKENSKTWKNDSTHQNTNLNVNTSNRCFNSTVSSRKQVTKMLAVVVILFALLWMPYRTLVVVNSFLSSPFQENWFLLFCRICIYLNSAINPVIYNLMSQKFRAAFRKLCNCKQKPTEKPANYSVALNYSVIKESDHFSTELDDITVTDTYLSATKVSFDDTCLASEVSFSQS
Chain of Acetylcholinesterase (Homo sapiens) (P22303 whole entry, looked up): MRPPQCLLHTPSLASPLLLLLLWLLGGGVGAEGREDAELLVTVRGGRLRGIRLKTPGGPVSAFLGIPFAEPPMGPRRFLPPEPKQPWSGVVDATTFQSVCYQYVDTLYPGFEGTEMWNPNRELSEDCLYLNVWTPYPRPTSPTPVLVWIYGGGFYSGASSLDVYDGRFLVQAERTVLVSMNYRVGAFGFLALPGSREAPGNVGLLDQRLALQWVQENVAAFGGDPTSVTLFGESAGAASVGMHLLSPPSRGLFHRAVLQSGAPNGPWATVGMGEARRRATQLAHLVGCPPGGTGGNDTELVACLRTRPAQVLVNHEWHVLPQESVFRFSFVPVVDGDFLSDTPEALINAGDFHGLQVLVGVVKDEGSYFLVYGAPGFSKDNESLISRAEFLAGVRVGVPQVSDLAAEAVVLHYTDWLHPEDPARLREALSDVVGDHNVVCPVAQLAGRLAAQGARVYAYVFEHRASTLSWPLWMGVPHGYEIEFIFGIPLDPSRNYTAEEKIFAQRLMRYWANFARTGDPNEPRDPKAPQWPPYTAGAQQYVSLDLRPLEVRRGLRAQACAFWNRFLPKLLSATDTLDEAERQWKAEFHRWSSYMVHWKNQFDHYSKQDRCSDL
Chain of Progesterone receptor (Homo sapiens) (P06401 whole entry, looked up): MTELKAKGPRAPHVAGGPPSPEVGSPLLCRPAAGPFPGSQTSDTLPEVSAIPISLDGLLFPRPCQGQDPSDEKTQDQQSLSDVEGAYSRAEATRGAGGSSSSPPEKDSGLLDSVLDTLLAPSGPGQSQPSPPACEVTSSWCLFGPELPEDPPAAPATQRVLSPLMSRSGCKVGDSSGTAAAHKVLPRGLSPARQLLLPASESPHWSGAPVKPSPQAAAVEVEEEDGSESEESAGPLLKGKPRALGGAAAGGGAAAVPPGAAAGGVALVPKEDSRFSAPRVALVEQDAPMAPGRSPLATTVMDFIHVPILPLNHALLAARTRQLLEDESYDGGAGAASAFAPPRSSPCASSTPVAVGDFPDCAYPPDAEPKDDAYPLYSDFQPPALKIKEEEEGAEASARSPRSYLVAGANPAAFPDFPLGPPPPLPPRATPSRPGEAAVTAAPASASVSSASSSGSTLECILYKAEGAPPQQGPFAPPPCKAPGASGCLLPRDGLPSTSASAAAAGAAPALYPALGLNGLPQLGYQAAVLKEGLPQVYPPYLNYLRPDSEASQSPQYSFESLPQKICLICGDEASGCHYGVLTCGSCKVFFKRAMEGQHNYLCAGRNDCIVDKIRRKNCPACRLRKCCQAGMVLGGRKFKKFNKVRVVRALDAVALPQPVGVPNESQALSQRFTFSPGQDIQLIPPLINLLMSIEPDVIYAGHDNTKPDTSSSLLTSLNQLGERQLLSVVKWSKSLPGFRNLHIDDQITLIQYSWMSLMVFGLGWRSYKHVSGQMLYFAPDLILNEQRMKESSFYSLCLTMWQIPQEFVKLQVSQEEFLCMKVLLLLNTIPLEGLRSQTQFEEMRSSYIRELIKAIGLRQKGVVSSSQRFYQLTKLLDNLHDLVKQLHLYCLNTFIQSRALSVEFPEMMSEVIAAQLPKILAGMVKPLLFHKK
Chain of Nuclear receptor subfamily 1 group I member 2 (Homo sapiens) (O75469 whole entry, looked up): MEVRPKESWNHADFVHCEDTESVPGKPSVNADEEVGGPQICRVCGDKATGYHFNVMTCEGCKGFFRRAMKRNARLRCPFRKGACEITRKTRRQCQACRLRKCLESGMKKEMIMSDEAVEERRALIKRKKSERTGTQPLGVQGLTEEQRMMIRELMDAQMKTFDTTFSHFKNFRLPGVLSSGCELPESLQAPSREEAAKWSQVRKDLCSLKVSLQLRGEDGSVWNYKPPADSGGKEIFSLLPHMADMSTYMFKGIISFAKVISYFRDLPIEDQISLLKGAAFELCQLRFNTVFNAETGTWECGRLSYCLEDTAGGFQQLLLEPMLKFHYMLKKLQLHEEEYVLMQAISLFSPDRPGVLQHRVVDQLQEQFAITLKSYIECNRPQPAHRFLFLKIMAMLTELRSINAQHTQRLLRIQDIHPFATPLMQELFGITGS
Chain of Nuclear receptor subfamily 1 group I member 2 (Rattus norvegicus) (Q9R1A7 whole entry, looked up): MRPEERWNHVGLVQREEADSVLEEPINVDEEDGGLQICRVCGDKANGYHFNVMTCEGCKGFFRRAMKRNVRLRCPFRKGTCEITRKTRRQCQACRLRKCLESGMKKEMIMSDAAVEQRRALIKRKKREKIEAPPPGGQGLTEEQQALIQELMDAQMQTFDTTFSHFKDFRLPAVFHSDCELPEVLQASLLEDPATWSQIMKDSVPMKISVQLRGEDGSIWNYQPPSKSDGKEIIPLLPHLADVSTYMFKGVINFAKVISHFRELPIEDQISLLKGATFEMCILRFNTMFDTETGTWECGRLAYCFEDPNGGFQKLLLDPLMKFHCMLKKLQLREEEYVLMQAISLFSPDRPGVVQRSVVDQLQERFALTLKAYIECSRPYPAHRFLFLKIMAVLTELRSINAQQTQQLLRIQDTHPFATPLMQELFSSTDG

Row | Structure (SMILES) | Potency [1] | outcome [2] | Potency [3] | outcome [4] | Potency [5] | Potency [6] | outcome [7] | Potency [8] | outcome [9] | Potency [10] | Potency [11] | Potency [12] | Potency [13] | Potency [14] | Potency [15] | Potency [16] | outcome [17] | max activation [18]
1 | C[C@H]1CCCC(=O)CCC/C=C/c2cc(O)cc(O)c2C(=O)O1 | 46.8 µM (active) and inactive | inactive | inactive | inactive | inactive | 52.5 µM (active) | inactive | 46.8 µM (active) and 22.4 µM (active) | inactive | 46.8 µM (active) and 22.4 µM (active) | inactive | – | – | – | – | – | – | –
2 | Oc1ccc(Cc2ccc(O)cc2)cc1 | inactive | inactive | inactive | inactive | – | inactive | inactive | inactive | inactive | – | inactive | inactive | 54.9 µM (active) | – | – | – | – | –
3 | CC(C)(C)C(=O)Cl | inactive | inactive | inactive | – | inactive | inactive | inactive | inactive | inactive | inactive | inactive | – | inactive | inactive | inactive | – | – | –
4 | O=C(O)C(F)(F)C(F)(F)C(F)(F)C(F)(F)C(F)(F)C(F)(F)F | inactive | inactive | inactive | inactive | inactive | inactive | inactive | inactive | inactive | inactive | – | – | inactive | 48.6 µM (active) | 27.3 µM (active) | inactive | inactive | –
5 | C#CCOC(=O)/C=C(C)/C=C/CC(C)CCCC(C)C (stereo unspecified) | inactive | inactive | inactive | inactive | inactive | inactive | inactive | inactive | inactive | inactive | inactive | inactive | inactive | – | inactive | – | inactive | –
6 | C=CCN1CC[C@]23CCCC[C@H]2[C@H]1Cc1ccc(O)cc13 | inactive | inactive | inactive | inactive | inactive | inactive | inactive | inactive | inactive | inactive | – | inactive | – | – | inactive | – | – | -1.31% (inactive)
7 | O=c1[nH]c2ccccc2o1 | inactive | inactive | inactive | – | inactive | inactive | inactive | inactive | inactive | inactive | inactive | inactive | inactive | – | – | – | inactive | –
8 | CC(Cc1ccccc1)NCCn1cnc2c1c(=O)n(C)c(=O)n2C (stereo unspecified) | – | inactive | inactive | inactive | inactive | inactive | inactive | – | inactive | inactive | inactive | inactive | inactive | inactive | inactive | inactive | – | –
9 | CN(C)CCc1c[nH]c2cccc(OP(=O)(O)O)c12 | – | inactive | inactive | inactive | inactive | inactive | inactive | inactive | inactive | inactive | inactive | inactive | inactive | inactive | inactive | – | inactive | –
10 | CC(C)(N)Cc1ccccc1Cl | inactive | inactive | inactive | inactive | inactive | inactive | inactive | inactive | – | inactive | inactive | inactive | inactive | – | – | – | inactive | –
11 | CCNP(=S)(OC)O/C(C)=C/C(=O)OC(C)C (stereo unspecified) | inactive | – | inactive | inactive | inactive | inactive | inactive | inactive | inactive | inactive | – | inactive | 9.69 µM (active) | – | inactive | – | inactive | –
